Measured values from PubChem BioAssay (NCI).
The panel holds about 83,000 compounds, 20% with a hit somewhere; the sample as a whole holds those more often.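 Cell lines were cultured in 96-well plates, exposed to a single compound concentration, and assessed for percent growth 48 hours later.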 A number with no mark means an inactive call. Calls of active or inactive are those of the source. The calls were made as follows: active = growth percent below 10; inactive = the rest.

Tests used:
Experiment in all cases: NCI-60 one-dose screen, 48 h (100 = growth as untreated, 0 = no growth, -100 = all killed)
Details in all cases: 10 µM unless noted
DU-145 prostate = tested on: DU-145 prostate
K-562 leukemia = tested on: K-562 leukemia
MALME-3M melanoma = tested on: MALME-3M melanoma
MDA-MB-231 breast = tested on: MDA-MB-231 breast
SF-268 CNS = tested on: SF-268 CNS
SF-539 CNS = tested on: SF-539 CNS
UACC-257 melanoma = tested on: UACC-257 melanoma
M14 melanoma = tested on: M14 melanoma
HCT-15 colon = tested on: HCT-15 colon
HT29 colon = tested on: HT29 colon
SNB-75 CNS = tested on: SNB-75 CNS
SNB-19 CNS = tested on: SNB-19 CNS
PC-3 prostate = tested on: PC-3 prostate
SK-MEL-5 melanoma = tested on: SK-MEL-5 melanoma
UACC-62 melanoma = tested on: UACC-62 melanoma
LOX IMVI melanoma = tested on: LOX IMVI melanoma
SK-MEL-28 melanoma = tested on: SK-MEL-28 melanoma
SF-295 CNS = tested on: SF-295 CNS
RXF 393 renal = tested on: RXF 393 renal
U251 CNS = tested on: U251 CNS

Structure (SMILES) | growth (DU-145 prostate) | growth (K-562 leukemia) | growth (MALME-3M melanoma) | growth (MDA-MB-231 breast) | growth (SF-268 CNS) | growth (SF-539 CNS) | growth (UACC-257 melanoma) | growth (M14 melanoma) | growth (HCT-15 colon) | growth (HT29 colon) | growth (SNB-75 CNS) | growth (SNB-19 CNS) | growth (PC-3 prostate) | growth (SK-MEL-5 melanoma) | growth (UACC-62 melanoma) | growth (LOX IMVI melanoma) | growth (SK-MEL-28 melanoma) | growth (SF-295 CNS) | growth (RXF 393 renal) | growth (U251 CNS)
O=C(O)C(O)C(O)C(=O)O.[NH-]C1CCCCC1[NH-].[Pt+2] (configuration not stated) | 107% | 105% | 127% | 98.7% | 104% | 105% | 122% | 103% | 103% | 111% | 80.8% | 101% | 106% | 103% | 100% | 112% | 95.1% |  |  | 
O=C(NC(Cc1ccccc1)C(=O)CCl)OCc1ccccc1 (configuration not stated) | 93.5% | 13.7% | 72.4% | 73.9% | 63.2% | 62.4% | 87.2% | 80.1% | 58.6% | 53.6% | 83.7% | 82.2% | 67.5% | 75.9% | 68% | -7.12% (active) | 85.8% |  |  | 
NC(CC(=O)O)C(=O)OCc1ccccc1 (configuration not stated) | 109% | 106% | 81.1% | 105% | 100% | 93.4% | 89.2% | 104% | 95.1% |  | 65.5% | 101% | 103% | 97.8% | 94.5% | 107% | 99.1% | 93.3% |  | 
C#Cc1nc(Nc2cc(C)[nH]n2)c2ccccc2n1 | -80% (active) | 2.59% (active) | -70.8% (active) | -56% (active) | -86% (active) | -44.5% (active) | -54.9% (active) | -23.6% (active) | -25.6% (active) | -30.1% (active) | -88.9% (active) | 13.3% |  | -84.9% (active) | -81.5% (active) | -74.8% (active) | -58.5% (active) | -57.9% (active) |  | 
CCN(CC)CC(C)(C)C(=O)/C=C/c1ccccc1 | 8.96% (active) | 6.77% (active) | 37.4% |  | 91.3% | 28.8% | 65.9% | 31.9% | 21.2% | 49% | 81.6% |  | 69% | 81.9% | 39.8% | -2.72% (active) | 67.8% | 87.6% | 30.3% | 86.4%
CCN(CC)CCCNc1cccc2c(SCc3ccccc3)ccnc12 | -22.8% (active) | -63% (active) | -84.3% (active) |  | 23.9% | 81.4% | 88.1% | -47.4% (active) | 81.1% | -33.1% (active) | 87.1% |  | 17.7% | 85.4% |  | 24% | 108% | 61% | 88.4% | 
O=C(/C=C/c1ccc(B(O)O)cc1)/C=C/c1ccc(B(O)O)cc1 | 64.4% | 12.9% |  | 38.6% | 59.2% | 21.6% | 51.9% | 20.5% | 8.01% (active) | -8.22% (active) | 72.4% | 69% | 57.1% | 85.5% | 13% | -36.5% (active) | 86.7% | 89.8% | 10.2% | 
COC1C/C(=N\O)C2OC(c3ccccc3)OCC2O1 (configuration not stated) | 109% | 97.3% | 100% | 105% | 109% | 101% | 68.1% | 104% | 97.8% | 113% | 66.1% | 94.3% | 100% | 102% | 96.5% | 101% | 101% |  |  | 
CCCCCCCCCCCCN1CCCC(C)C1 (configuration not stated) | 95.2% | 19.2% | 107% | 55.8% | 89.7% | 86.4% | 88.3% | 82.7% | 61.8% | 24% | 73.4% | 101% |  | 68.4% | 108% | 56.4% | 90% |  |  | 
O=C(/C=C/c1cccc(Br)c1)c1ccccc1 | 92.1% |  | 99.3% | 92.7% | 89% | 103% | 81.7% | 91.1% | 76.6% | 67.9% | 88.4% | 96% | 68.1% | 92.3% | 92.6% | 78.2% |  | 94.9% | 89.9% | 
CC/C(=C(\c1ccccc1)c1ccc(OCCNC)cc1)c1ccccc1 | -66.8% (active) | -5.96% (active) | -92.9% (active) |  | 1.29% (active) | -98% (active) | -68.4% (active) | -89.7% (active) | -94.3% (active) | -89.8% (active) | -81.7% (active) |  | -67.6% (active) | -99.8% (active) | -99.1% (active) | -100% (active) | -98.5% (active) | -99.3% (active) | -97.6% (active) | -80.3% (active)
CN1C2CCC1/C(=C\c1ccc(Cl)cc1)C1=C2[C@@H](c2ccc(Cl)cc2)C(C#N)=C(N)O1 (some centres not stated) | 94.5% |  | 88% | 104% | 85% | 94.2% | 85.9% | 95.2% | 71.9% | 65.2% | 92.4% | 99.8% | 82.4% | 88.9% | 75.7% | 91.7% |  | 97.8% | 68.8% | 
N=S(=O)(NC(=O)c1ccc(Cl)cc1Cl)c1ccc(Br)s1 (configuration not stated) | 105% | 107% |  | 98.2% | 99.8% | 91.7% | 98.2% | 99.8% | 82.4% | 111% | 108% | 85.5% | 102% | 94.7% | 112% | 98.1% | 111% | 89.6% | 91.7% | 
CCOC(=O)C(=Cc1ccccc1F)C(=O)OCC | 71.1% |  | 94.2% | 93.3% | 89.9% | 98% | 83.2% | 85.8% | 86.9% | 103% | 83.4% | 104% | 87.6% | 92.8% | 94.9% | 86.4% | 104% | 111% | 102% | 
COc1ccc2nc3cc(Cl)ccc3c(N3CCN(c4ccnc(N5CCOCC5)n4)CC3)c2c1 | 24.2% |  | 80.3% | 45.1% | 45.3% |  | 76.9% | 86.6% | 8.96% (active) | -18.2% (active) | 66.8% | 95.5% | 67.2% | 88.4% | 91.9% | -59% (active) | 35.9% | 88.7% | 8.55% (active) | 64.2%
CN1CCN(c2ccc3nc(-c4ccc5nc(-c6ccc(OCCC(C)(C)C)cc6)[nH]c5c4)[nH]c3c2)CC1 | -80.9% (active) |  | 18.2% | -33.3% (active) | 56.6% | -72.3% (active) | 110% | -11.2% (active) | 56.3% | -82.3% (active) | 90.1% | -67.6% (active) | -72.6% (active) | 80.2% | 88.1% | -73.7% (active) | -59.2% (active) | 50.9% | -72.1% (active) | 
